From PubChem
Shown are actives, neighbours in structure and some others; about 2.4% of the full set was active somewhere.
D2 ag-1: Beta-Arrestin HTS for Positive Allosteric Modulators of the Human D2 Dopamine Receptor: Agonists; DiscoveRx PathHunter D2 beta-arrestin, luminescence, 90 min; 100% = 57 uM dopamine signal; activation, % (no concentration beside the values); D(2) dopamine receptor (Homo sapiens), P14416; 360,000 tested, 0.084% active; in the data active means activation above about 40%; inconclusive means between about 15% and that limit
Target sequence (P14416 whole entry, looked up): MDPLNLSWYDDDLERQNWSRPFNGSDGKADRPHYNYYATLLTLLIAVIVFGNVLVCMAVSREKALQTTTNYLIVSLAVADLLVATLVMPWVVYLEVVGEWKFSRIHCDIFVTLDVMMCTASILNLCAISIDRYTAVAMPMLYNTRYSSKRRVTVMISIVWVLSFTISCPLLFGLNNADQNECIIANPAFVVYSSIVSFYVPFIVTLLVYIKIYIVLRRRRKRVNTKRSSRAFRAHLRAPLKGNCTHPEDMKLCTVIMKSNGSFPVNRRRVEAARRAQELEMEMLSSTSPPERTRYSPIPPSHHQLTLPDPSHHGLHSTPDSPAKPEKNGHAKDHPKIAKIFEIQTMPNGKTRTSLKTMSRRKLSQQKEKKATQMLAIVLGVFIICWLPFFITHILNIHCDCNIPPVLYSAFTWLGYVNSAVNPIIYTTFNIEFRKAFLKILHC
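Agonist mode: compounds alone added to overnight-plated D2 PathHunter cells for 90 min at 37 C, with 57 uM final dopamine (EC100) defining full response. Beta-arrestin recruitment detected by chemiluminescent reagent, read after 1 h at ambient temperature.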
D2 PAM-1: HTS Assay for Positive Allosteric Modulators of the Human D2 Dopamine Receptor: Primary Screen for Potentiators | potentiation, % at 10 µM | 340,000 tested, 0.34% active | AID 485347, 2010 | HEK293 T-REx D2, calcium flux, EC20 dopamine potentiation | D(2) dopamine receptor (Homo sapiens), P14416;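 active means potentiation over 3 SD above the plate norm, cut at about 30% in these data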; further: 0% is about no effect
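Potentiation of an EC20 dopamine calcium response is measured in a force-coupled, tetracycline-inducible Hek293 Trex D2 line. Compound-only kinetic reads over 180 s flag agonists before dopamine addition.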
D2 antagonist: HTS Assay for Allosteric Antagonists of the Human D2 Dopamine Receptor: Primary Screen for Antagonists. HEK293 TREx D2 cells, calcium flux, dopamine EC80. inhibition, % at 10 µM. 340,000 tested, 2% active. AID 485344, 2010; in the data active means inhibition above about 30%; inactive means below that, where a call was filed; further: 0% is about no effect
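Overnight-induced (tetracycline, 30 C) HEK293 T-REx cells carrying force-coupled D2 receive a no-wash calcium dye, then compound, then EC80 dopamine at 180 s; signals are read kinetically throughout.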
D2 PAM-2: Beta-Arrestin HTS for Positive Allosteric Modulators of the Human D2 Dopamine Receptor: Potentiators | D(2) dopamine receptor (Homo sapiens), P14416 | DiscoveRx D2 beta-arrestin cells, luminescence, 90 min; 100% = 57 uM dopamine signal | potentiation, % (concentration not given with the values) | 360,000 tested, 0.23% active | AID 624464, 2012; in the data active means potentiation above about 50%; inconclusive means mostly about 30% to 49%
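D2 cells co-treated with compound plus 50 nM dopamine (EC20) for 90 min at 37 deg C to detect potentiation. Beta-arrestin recruitment was read as enzyme-fragment luminescence after 1 h at ambient temperature. Full response was set by 57 uM dopamine.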
D2 ag-2: HTS Assay for Allosteric Agonists of the Human D2 Dopamine Receptor: Primary Screen for Agonists; D(2) dopamine receptor (Homo sapiens), P14416; HEK293 T-REx D2 cells, calcium flux agonist mode; activation, % at 2 µM; 340,000 tested, 0.53% active;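 active means activation over 3 SD above normal in the single-dose calcium agonist read, cut at about 30% in these data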; further: 0% is about no effect
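In this primary screen, compounds producing a positive calcium signal within 180 s of addition to tetracycline-induced, force-coupled HEK293 Trex D2 cells are flagged; cells are dye-loaded with a no-wash calcium kit beforehand.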
* hit, by the source's call; ? = inconclusive; / = not tested or not shown.

SMILES | D2 ag-1 | D2 PAM-1 | D2 antagonist | D2 PAM-2 | D2 ag-2
CCOC(=O)c1ccc(NC(=O)N2CCN(Cc3ccccc3)CC2)cc1 | 8 | 0 | 44* | -8 | -1
Cc1cc(C)c(NC(=O)CSc2nc3ccccc3c3nc(-c4ccccc4)nn23)c(C)c1 | / | 4 | / | / | 0
CC(C)CN1CCC(=O)N([C@H](CN=[N+]=[N-])Cc2ccccc2)CC1 | -2 | -4 | -6 | -4 | 0
Cc1cc(OCC(O)CN2CCc3ccccc3C2)ccc1Cl (stereo unspecified) | 10 | -23 | 79* | -23 | 0
Cc1nc2sccn2c(=O)c1S(=O)(=O)N1CCN(c2ccccc2)CC1 | -2 | -2 | 5 | 1 | 0
CNC(=O)c1nnc(Cc2ccc(F)cc2)o1 | -5 | 0 | 58* | -2 | -1
CCS(=O)(=O)N1CC(=O)N(c2cccc(C)c2C)C(C)(C(=O)NC2CCCCCC2)C1 (stereo unspecified) | / | -16 | / | / | 1
CC1=C(C(=O)N2CCOCC2)CC(CC(=O)NCc2ccco2)C(=O)N1Cc1ccc(C(C)(C)C)cc1 (stereo unspecified) | -4 | / | / | 0 | /
CCOCCOC(=O)c1ccc(NC(=O)/C=C/c2ccc(OC)c(OC)c2)cc1 | / | -22 | / | / | -4
COc1ccc(C2CC(C(F)(F)F)n3nc(C(=O)NCc4c(C)nn(C)c4C)c(Cl)c3N2)cc1 (stereo unspecified) | 5 | -6 | 16 | 22 | -1
Cc1cc(C)nc(SCC(=O)N2CCC(C(N)=O)CC2)n1 | -5 | 30* | -14 | 3 | 1
Cc1n[nH]c(C)c1CCC(=O)N/N=C/c1cccc([N+](=O)[O-])c1 | -1 | 11 | 46* | -6 | 3
CCCOC(=S)NC(=O)c1sc2ccccc2c1Cl | -2 | -9 | 31* | -4 | 0
Cc1nc2ccccc2n1CC(O)COC1CCCCC1 (stereo unspecified) | 1 | -13 | 32* | 3 | 0
Cc1ccc(-n2nnnc2CN2CCCCC2)cc1 | 2 | 1 | 38* | -2 | 0
CCC(=O)N1CCCC(C)(C(=O)NS(=O)(=O)c2cccs2)C1 (stereo unspecified) | -3 | / | / | -6 | /
O=C(NC(NNc1ccc([N+](=O)[O-])cc1)(C(F)(F)F)C(F)(F)F)c1ccc(F)cc1 | 14 | 7 | 3 | 61* | 7
O=C(NCc1cccs1)C(=O)NCC(c1ccco1)N1CCN(c2ccccc2)CC1 (stereo unspecified) | 10 | -9 | 3 | -12 | 11
C=C(C)Cn1c(SCC(=O)O)nnc1-c1ccc(C(C)(C)C)cc1 | -2 | -4 | 30* | 8 | 0
COc1cc(C(C)=O)ccc1OCC(=O)OC(C)C(=O)c1ccc(F)cc1 (stereo unspecified) | 3 | / | / | -1 | /
COc1ccc(-n2c(SCC(=O)Nc3ccccc3)nc3c(c2=O)SCC3)cc1 | -2 | 12 | 31* | -6 | -1
c1ccc(-c2ccccc2OCCOCCN2CCCCC2)cc1 | -6 | -25 | 87* | -26 | 0
O=C(c1ccccc1)c1ccc2c(c1)OCCOCCOCCOCCO2 | -3 | 10 | 50* | -7 | -2
CCCCOc1ccc(C(=O)Oc2cc(C)[nH]c(=O)c2[N+](=O)[O-])cc1 | -6 | -2 | 77* | -1 | 0
CCOC(=O)CCC1(C(=O)OC)C(=O)CCCCCC=C1C(=O)OC (stereo unspecified) | -5 | / | / | -12 | /
CCOc1ccc(NC(=O)C2CCC(CNc3c(N4CCC(C)CC4)c(=O)c3=O)CC2)cc1 (stereo unspecified) | -3 | 4 | 31* | 6 | 0
CCOC(=O)C1CCC(CN(Cc2ccc(OC)cc2)S(=O)(=O)c2ccc(F)c(C(=O)Nc3ccc(C)c(C)c3)c2)CC1 (stereo unspecified) | / | -5 | / | / | 0
Cc1cc(NC(=O)C2CCN(S(=O)(=O)Cc3ccccc3)CC2)ccc1-n1cnnn1 | -2 | 1 | 30* | 6 | 1
